The list is not random: actives were taken first. Their share in the collection is about 13%.
RAM network inh – yeast RAM network inhibition; S. cerevisiae dse1pr::URA3 reporter, 5-FOA growth OD615, 2 d; analog-sensitive cbk1-as2 kinase mutant strain; inhibition, % at 50 µM; actives 1.8% (n = 190,000);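 active = inhibition above a set limit, 3 SD over mean compound inhibition, cut at about 8.4% in these data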;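 note: inhibition rescues growth on 5-FOA so higher OD means more RAM inhibition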
CHOP inhibitor – CHOP inhibition in unfolded protein response; CHO-K1 CHOP-promoter luciferase, tunicamycin-induced, 15-18 h; inhibition, % at 10 µM; actives 3.8% (n = 220,000);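 active = compounds that reduced the stress-induced luciferase reporter signal by more than about 70% of percent inhibition, limit read from the data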
L major viab – inhibitors of Leishmania major promastigote growth; AID 1063; actives 9% (n = 200,000); inhibition, % at 10 µM; Leishmania major promastigotes, resazurin fluorescence viability; in the data active = inhibition above about 50%;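 note: promastigotes grown with compound for 44 hours at 28 °C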
WT yeast gro inh – growth inhibition of WT yeast, mitochondrial fusion screen; mitochondrial fusion phenotypic screen, WT strain; inhibition, % at 10 µM; actives 2.1% (n = 190,000); AID 1362; in the data active = inhibition above about 58%; tested in S. cerevisiae
Large screens that a line does not name were inactive.

COc1cc(C(C[N+](=O)[O-])c2c(-c3ccccc3)cc3ccccn23)cc(OC)c1OC (configuration not stated)	L major viab 93
Cc1c(N=C2N=C(NC(=O)Nc3ccc(Cl)cc3)c3ccccc32)c(=O)n(-c2ccccc2)n1C	CHOP inhibitor 92
Cc1ccc(-n2nnnc2SCC(=O)Nc2ncc(Cc3ccccc3Cl)s2)cc1	none
Cc1ccc2nsnc2c1NC(=O)c1cccc([N+](=O)[O-])c1	none
CCOC(=O)CCc1c(C)nc(SCCN2CCCC2)c(C#N)c1C	L major viab 81.0
CCOc1ccc(Br)cc1S(=O)(=O)Nc1ccc(NC(=O)c2ccccc2F)cc1	none
CCc1nnc(NC(=O)C2CCCN2C(=O)Nc2ccccc2)s1 (configuration not stated)	none
COc1ccc2c(c1)S/C(=C\C(=O)c1ccncc1)N2C	L major viab 97
Cc1[nH]c2ccc(-c3nnc(SCC(=O)NCc4ccco4)n3Cc3ccccc3)cc2c1C	L major viab 97
COc1ccc(-c2cc(=O)c3ccccc3o2)cc1	none (no result: RAM network inh, L major viab, WT yeast gro inh)
CCN1C=C(C(=O)OC)C(c2cccc(OC)c2OC)C(C(=O)OC)=C1	none
Cc1cc(C(=O)CSc2ncn[nH]2)c(C)n1-c1cccc(S(=O)(=O)N2CCOCC2)c1	L major viab 59.1
COc1ccccc1NC(=O)N1CCN(c2ccnc3cc(Cl)ccc23)CC1	none (no result: RAM network inh, L major viab, WT yeast gro inh)
Cc1cc2c(s1)c1cnn(CC(=O)NCCc3ccccc3)c(=O)c1n2C	CHOP inhibitor 87
Cc1cccc(OCC(=O)Nc2ccc(C(=O)NCc3cccnc3)cc2)c1	none
Fc1ccccc1Nc1nc(-c2ccncc2)nc2ccccc12	L major viab 96
COc1ccc(Nc2nc(-c3ccccc3)nc3ccccc23)cc1S(=O)(=O)N1CCOCC1	none (no result: RAM network inh, L major viab, WT yeast gro inh)
Cc1cc([N+](=O)[O-])cnc1NC(C)c1ccccc1 (configuration not stated)	none
Cc1noc(C)c1C(=O)OCC(=O)NCCC1=CCCCC1	none
COc1ccc(C)cc1NCC(=O)Nc1ccc(C(C)(C)C)cc1	CHOP inhibitor 70.3
O=C(Nc1ccccc1C1CC1)c1cccs1	none
COC(=O)[C@@]1(Cc2ccc(OC)cc2)[C@@H]2C(=CC(=O)[C@H]2CC(=O)C(=O)N(C)C)CN1C(=O)c1ccccc1	L major viab 100
Cc1cccc(-n2c(N)c(-c3nc4ccccc4n3C)c3nc4ccccc4nc32)c1	none
CC(CC(=O)NCC1CCCO1)c1ccccc1 (configuration not stated)	none
CCOC(=O)C1=C(C)C2C3C(=O)N(c4ccc(C)cc4C)C(=O)C3C1(C)C1C(=O)N(c3ccc(C)cc3C)C(=O)C21 (configuration not stated)	L major viab 74
O=S(=O)(c1ccc(NC(=S)NN=C(Cc2ccccc2)Cc2ccccc2)cc1)N1CCOCC1	L major viab 92
COc1ccc(-c2nc(-n3c(C)c(C(C)=O)c(C(C)=O)c3C)sc2C)cc1	none
CC(Sc1nc(-c2ccccc2)cc(C(F)(F)F)n1)C(=O)N1CCCC1 (configuration not stated)	CHOP inhibitor 92
CC(C)Oc1cccc(C(=O)C2CCCN(S(C)(=O)=O)C2)c1 (configuration not stated)	none
Cc1cccc(N(C(=O)c2nsc(Cl)c2Cl)C(C(=O)NC2CCCC2)c2ccc(O)cc2)c1 (configuration not stated)	L major viab 85
Fc1cccc2sc(Nc3nnc(-c4ccccc4)o3)nc12	L major viab 83
c1ccc(-c2noc(-c3cccc4ccccc34)n2)cc1	WT yeast gro inh 67
CC1=CC2=NC(=O)/C(=C\c3cccn3CCOc3cccc(C)c3)C(=N)N2O1	RAM network inh 9.3
Cc1c(CN2CCC(CO)(Cc3ccccc3)CC2)c2ccccc2n1C	none
Cc1ccc(NC(=O)CCCc2nc3ccccc3s2)c(O)c1	none
Cc1ccc(-n2nc(CN3CCOCC3)c(-c3ccccc3)c2N)cc1Cl	none
c1cc(Nc2ncnc3sc4c(c23)CCC4)ccn1	none
O=C(CSc1nc2c(sc3ccccc32)c(=O)n1CCCN1CCCC1)NCc1ccccc1	L major viab 99
COC(=O)c1cc(OC)c(OC)cc1NCC(=O)Nc1ccc(C)cc1	none
C=CCN(CC=C)CC(O)CN(c1cc([N+](=O)[O-])ccc1OC)S(=O)(=O)c1ccccc1 (configuration not stated)	L major viab 63.7
Cc1cc(C)cc(Nc2nc3ccccc3c(=O)[nH]2)c1	none
Cc1c(C(=O)OCC(=O)Nc2c(C)n(C)n(-c3ccccc3)c2=O)oc2ccccc12	none
CC(C)[C@H](NS(=O)(=O)c1ccc2c(c1)OCCO2)C(=O)OCC(=O)Nc1ccccc1Cl	L major viab 66
CN(CCO)c1c2c(nc3cc(-c4cccc(F)c4)nn13)CCCC2	none

Bioassay records (PubChem)
